Experimental data as given in PubChem BioAssay.
Calls of active or inactive are those of the source.

Molecular target: Homeobox protein Hox-A13 (Mus musculus) (UniProt Q62424)
Assay: inhibitors of HoxA13-DNA binding, primary screen, biochemical, fluorescence polarization, labeled oligonucleotide (AID 1185)
Conditions: 15 min, higher = more signal, called active from +8 up or from −8 down

Sequence of Homeobox protein Hox-A13 (Mus musculus) (Q62424 whole entry, looked up): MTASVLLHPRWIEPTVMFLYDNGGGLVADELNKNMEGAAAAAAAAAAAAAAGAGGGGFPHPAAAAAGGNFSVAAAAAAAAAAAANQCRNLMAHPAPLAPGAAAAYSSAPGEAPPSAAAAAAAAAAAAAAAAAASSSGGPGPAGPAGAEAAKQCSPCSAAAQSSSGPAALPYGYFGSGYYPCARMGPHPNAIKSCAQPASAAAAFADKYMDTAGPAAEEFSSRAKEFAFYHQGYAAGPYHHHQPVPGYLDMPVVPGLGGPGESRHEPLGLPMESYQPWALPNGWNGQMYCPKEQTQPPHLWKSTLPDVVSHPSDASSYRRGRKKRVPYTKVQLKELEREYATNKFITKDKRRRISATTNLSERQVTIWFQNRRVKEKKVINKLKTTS

z-score, inactive:
CC(C)C[C@H](NC(=O)CCC1CC(OC(=O)NCc2cccc3ccccc23)CC2(CCCC(COC(=O)NCc3ccccc3)O2)O1)C(=O)NCC(c1ccccc1)c1ccccc1 (some centres undefined) -6.28
COc1ccc(O[C@H]2C=C[C@@H](c3ccccc3)O[C@@H]2CON=C(C)C)cc1 2.39
CON=C1[C@H]2CCn3c(=O)n(-c4ccccc4)c(=O)n3[C@H]2[C@H](O)[C@@H]2O[C@H]12 -0.465
CC(CCN1CCc2nc(-c3ccccc3)c(-c3ccccc3)cc2C1)=NOC[C@@H](O)[C@H]1O[C@@H]2OC(C)(C)O[C@@H]2[C@H]1O -5.63
CC(CCN1CCCc2nc(C)c(C)cc21)=NO[C@@H](C)c1cc(-c2c(C)cc(C)cc2C)no1 -3.46
CCCNC(=O)OC[C@H]1O[C@H](CCON=C(C)CCN2CCCc3nc(C)c(C)cc32)C=C[C@@H]1Oc1ccc(OC)cc1 -5.56
CCOC(=O)[C@H](CC(C)C)NC(=O)CCC1CC(OC(=O)NCc2cccc3ccccc23)CC2(CCCC(COC(=O)NCc3cccc(C(F)(F)F)c3)O2)O1 (some centres undefined) -0.443
O=C1CCCC(C2=CCCCC2=O)C1 (centres undefined) -1.63
CCc1cc2c(nc1CC)CCN(CCC(C)=NO[C@@H](C)c1cn([C@H](CO)Cc3ccccc3)nn1)C2 -6.65
